Bioassay records from PubChem BioAssay.
Sampled rows, rich in hits. Any-hit rate of the full collection: about 17%.
TDP1 block: blocks human tyrosyl-DNA phosphodiesterase 1; Q9NUW8; recombinant TDP1, AlphaScreen DNA substrate cleavage; Potency, µM (top dose mostly 130 µM), inactives show top-dose activity change, negative = inhibition, most hits filed as inhibitors; 350,000 tested, 0.28% active; also: % is scaled to controls: 0 for no effect and ±100 for the full control effect; nearly all actives have a fitted effect of over 40% in size
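Recombinant human Tdp1 (E. coli-expressed, 1 nM final) preincubated with compounds 15 min at room temperature, then 5'-biotin/3'-phosphotyrosine-FITC DNA substrate (15 nM final) added for 5 min. AlphaScreen beads (10 ug/ml final) added 10 min; cleavage lowers signal.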
ClpP mod: qHTS Assay for Activators of ClpP; purified B. subtilis ClpP, FRET peptide cleavage, 20 min; Potency, µM (titrated, usually from 57.5 µM), for the others: at the top dose activity change, negative = active; 340,000 tested, 1.9% active; active = well fitted falling curve with a large enough effect; inconclusive = small, poorly fitted or top-dose-only effect; inactive = no such curve, though single readings can be large or run the other way; also: the source files actives as falling curves though it sought activators and does not explain the sign; nearly all actives have a fitted effect of over 65% in size
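Purified B. subtilis ClpP, 10 microg/mL final in Tris/HCl pH8 with KCl, BSA, glycerol and Tween-20, cleaved an Abz/nitrotyrosine-quenched decapeptide. Fluorescence (ex 320, em 430) was read at 0 and 20 min at room temperature. Delta was normalized to 5.8 microM ADEP and DMSO/no-enzyme controls.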
DT40 TDP1 CPT: DT40-hTDP1 cell growth loss with CPT; Potency, µM (doses to about 46.2 µM), without a hit: at the top dose activity change, negative = growth inhibition, usual class: inhibitors; 420,000 tested, 12% active; chicken DT40 Tdp1-/-;hTDP1 cells + 20 nM CPT, ATP luminescence, 48 h; AID 686979; also: % is scaled to controls: 0 for no effect and ±100 for the full control effect; nearly all actives have a fitted effect of over 55% in size
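Chicken DT40 Tdp1-/- cells complemented with human TDP1, 400 cells/well, exposed to compounds plus 20 nM camptothecin for at least 48 h at 37 C; viability read as ATP content by CellTiter-Glo luminescence.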
TDP1 cell noCPT: qHTS for Inhibitors of human tyrosyl-DNA phosphodiesterase 1 (TDP1): qHTS in cells in absence of CPT. DT40 Tdp1-/- hTDP1 cells, no CPT, ATP luminescence, 48 h. Potency, µM (doses to about 46.2 µM), for inactives: top-dose activity change, negative = growth inhibition, usual class: inhibitors. 420,000 tested, 15% active; also: % is scaled to controls: 0 for no effect and ±100 for the full control effect; nearly all actives have a fitted effect of over 55% in size
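Camptothecin absent (DMSO only). Human TDP1-complemented DT40 knockout cells, 400 cells/well, 37 °C for minimum 48 hr; ATP measured via CellTiter-Glo, 30 min dark incubation, luminescence.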
An asterisk follows results filed as active; ? = inconclusive; / = no result given; ! = not confirmed by another sample; [ ] = remark or other dose. Unless noted, calls follow the shape of the dose curve; as a rule, active = well fitted curve in the direction sought with a large enough effect; inconclusive = small, poorly fitted or top-dose-only effect, or another doubt; inactive = no such curve, though single readings can be large; an effect the other way counts as inactive or inconclusive. Potency is read from the fitted curve at half-maximal effect.

SMILES | TDP1 block | ClpP mod | DT40 TDP1 CPT | TDP1 cell noCPT
CN(CC(=O)Nc1ccc(Cl)cc1)C(=O)c1ccc(NS(=O)(=O)c2ccc3[nH]c(=O)[nH]c3c2)cc1 | -8%[0.505 µM] | -3% | -4% | -6%
CC(C)=CCN1CCN(CCC2=C(C)CCCC2(C)C)CC1CCO (stereo not drawn) | / | 0% | ? | ?
CSc1ccc(/C=N/NC(=O)c2cc(O)cc(O)c2)cc1 | 1% | -11% | -7% | 3%
O=C(/C=C/c1ccc(F)cc1)N1CCCc2ccccc21 | 5% | / | ? | 18µM*
COc1ccc(OC)c(CCNC(=O)CS(=O)(=O)Cc2nc(-c3cccc(Cl)c3)oc2C)c1 | 6% | -4% | ? | ?
Cc1cnc(SCc2ccccn2)nc1C1CCCN(C(=O)c2cc3ccccc3oc2=O)C1 (stereo not drawn) | / | / | 16µM* | 21µM*
CC(=O)NNC(=O)c1csc(-c2csc(C)n2)n1 | 7% | 32µM* | 4% | 4%
COc1ccc(-n2c(=O)c3c4c(sc3n(Cc3ccc(C)cc3C)c2=O)CCC4)c(OC)c1 | 6% | -3% | 18µM* | ?
COC(=O)C1=C(C)N(c2ccc(C)cc2)/C(=C/c2cccs2)C1=O | 0% | 0% | ? | 26µM*
Cc1ccc(C)n1-c1nnc(N2CCC(C(=O)NCCCN3CC(C)CC(C)C3)CC2)s1 (stereo not drawn) | 3% | 7% | ? | -18%
CC(=O)c1cccc(NC(=O)COC(=O)Cc2ccc(Cl)cc2)c1 | 0% | -1% | 7% | 14%
O=S(=O)(Nc1ccon1)c1ccc(F)c(F)c1 | 6% | -2% | -3% | 15%
CC(=O)c1c(C)[nH]c(C(=O)CSc2nnc(NC3CC3)s2)c1C | 1% | / | ? | 15µM*
CC1(C(=O)O)CCN1C(=O)COc1ccc(Cl)cc1 (stereo not drawn) | / | -1% | 4% | 1%
CCOc1c(OC)cccc1C1CC(=O)Nc2cc3c(cc21)OCCO3 (stereo not drawn) | 5% | 0% | ? | ?
C[C@@H]1[C@H](c2ccccc2)OCCS(=O)(=O)N1Cc1ccc(F)cc1 | / | 0% | ? | ?
CC1=C(C(=O)Nc2ccc(F)cc2)C(c2ccc(C)o2)C2=C(CC(C)(C)CC2=O)N1 (stereo not drawn) | 1% | -13% | -17% | -12%
CCNC(=O)c1cnc2sc(N3CCCCCC3)nn2c1=O | 6% | 11µM* | -1% | -12%
CCCN1C(=O)c2cc(C(=O)Nc3cccc(C(C)=O)c3)ccc2C1Nc1cccc(C(C)=O)c1 (stereo not drawn) | / | -4% | 8.2µM* | 15µM*
COc1ccc(-n2c(NCCN(C)C)nc3sc4c(c3c2=O)CCCCC4)cc1 | 5% | -2% | ? | 16µM*
N#Cc1ccc(CN2CCCC3(CCN(C(=O)c4cnccn4)CC3)C2)cc1 | / | / | -9% | 5%
CCN1CCc2c(OCC(=O)N3CCCCC3)cccc2C1=O | 1% | / | 13% | 0%
COc1cc(OC)cc(C(=O)N[C@H](C(=O)Nc2ccc3c(c2)OCO3)C(C)C)c1 | 8% | / | 3% | -26%
CCCCCCCCCCCC(=O)N1CC(=O)NC(=O)C1 | 1% | / | 2% | -15%
CCCCC[C@@H]1[C@H]2[C@H]3C(=O)N(c4ccccc4)C(=O)[C@H]3CC(=O)[C@H]2[C@H](c2ccccc2)N1S(=O)(=O)c1ccc(C)cc1 | / | 2% | 20% | 2%
SMILES | TDP1 block | ClpP mod | DT40 TDP1 CPT | TDP1 cell noCPT
Cc1ccc(C(=O)O)cc1N1C(=O)c2cccc3c([N+](=O)[O-])ccc(c23)C1=O | / | -1% | 6.5µM* | 6.5µM*
O=c1c(-c2cccs2)nc2ccccc2n1C(c1ccccn1)c1nc2ccccc2[nH]1 (stereo not drawn) | / | 5% | ? | 15µM*
CCOc1cc(-c2cc(-c3ccc(N)cc3)nc(N)c2C#N)ccc1O | -1% | ? | 15µM* | 18µM*
CCC(c1nnnn1Cc1ccco1)N(CCc1ccccc1)Cc1cc2cc(C)ccc2[nH]c1=O (stereo not drawn) | 7% | -9% | 21µM* | ?
O=C(NCc1ccccc1)c1cc(C2CCCCN2C(=O)c2cccs2)on1 (stereo not drawn) | / | -2% | 18µM* | ?
COc1cccc(C2CC(=O)Nc3cc4c(cc32)OCCO4)c1OC (stereo not drawn) | 5% | 1% | 21µM* | 18µM*
Cc1cccc(NS(=O)(=O)c2ccc(C(=O)N3CCCC3)cc2)c1C | / | / | -17% | 15µM*
COc1ccc(-c2nc(CS(=O)(=O)CC(=O)Nc3ccc(Cl)cc3)c(C)o2)cc1 | -4% | -6% | 10µM* | 21µM*
COc1cc(C=C(c2nc3ccccc3s2)c2nc3ccccc3s2)cc(OC)c1O | 8% | -1% | 23µM* | ?
CC1CN(S(=O)(=O)c2ccc(C(=O)Nc3ccc(S(=O)(=O)N4CCOCC4)cc3)cc2)CC(C)O1 (stereo not drawn) | 3% | 8% | ? | 13µM*
O=C(CSc1nnc(Cc2cccs2)n1Cc1ccco1)Nc1cc(Cl)cc(Cl)c1 | 0% | 0% | 26µM* | ?
COc1ccc(CN2C[C@]3(CO)O[C@@H](CO)C[C@@H]3S2(=O)=O)cc1 | 0%[56.1 µM] | 0% | -4% | -14%
Cc1cc(C)c(S(=O)(=O)N2CCOC2CNC(=O)C(=O)NCc2ccco2)c(C)c1 (stereo not drawn) | 5% | -1% | -14% | -29%
COc1ccc(C2CC(=O)C3=C(C2)NC(C)=C(C(=O)Nc2ccccc2C)C3c2coc3ccc(C)cc3c2=O)cc1OC (stereo not drawn) | 6% | -1% | 21µM* | ?
CC(=O)Oc1ccc(-c2csc(Nc3ccccn3)n2)cc1 | / | -6% | 16µM* | 7.3µM*
COc1ccc(C(C(=O)NC(C)(C)C)n2c(-c3ccc(C(F)(F)F)cc3)nc3ccccc32)cc1 (stereo not drawn) | / | 4% | 16µM* | ?
CN1CCC(OC(c2ccccc2)c2ccccc2)CC1 | -6%[56.1 µM] | 1% | -9% | -22%
C#CCN(C[C@@H]1[C@@H](OC(=O)Nc2cccs2)[C@@H](OC(=O)Nc2cccs2)Cn2c(=O)n(CCCCCC)c(=O)n21)S(=O)(=O)c1ccc(C)cc1 | / | -4% | ? | ?
COc1cccc(C(c2c(NC(=O)c3ccco3)sc(C)c2C)N2CCOCC2)c1 (stereo not drawn) | 4% | -6% | ? | ?
C[C@@H]1CCCCO[C@H](CN(C)Cc2ccc(C(=O)O)cc2)[C@H](C)CN([C@@H](C)CO)C(=O)c2cc(NC(=O)Nc3ccc(C(F)(F)F)cc3)ccc2O1 | / | -2% | -4% | -7%
CC(C)Cn1c(=O)c(C(=O)Nc2cnccn2)c(O)c2ccccc21 | 5% | -4% | ? | 26µM*
CCCn1c(=NC(=O)CCS(=O)(=O)c2ccccc2)sc2cc(S(N)(=O)=O)ccc21 | -7% | -10% | 21µM* | 21µM*
Fc1ccc(Nc2c3c(nc4ccccc24)CCC3)cc1 | 4% | -2% | 5.2µM* | 10µM*
COc1ccc(/C=N/NC(=O)c2nnn(-c3nonc3N)c2CN(C)c2ccccc2)cc1 | 3% | -2% | ? | ?
O=C(C[n+]1ccc(C(=O)c2ccccc2)cc1)Nc1ccccc1OC(F)F | 0% | / | ? | 16µM*
